Holding throughout (assay): glycan array binding signal (z-score within array); higher = stronger binding
Details in all cases: glycan notation: IUPAC condensed, linker removed

The target of experiment [1] is Fuc(a1-2)Gal(b1-3)GalNAc(b1-3)Gal. An outline of the steps: (§1)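 Arrays were curated from the Consortium for Functional Glycomics database, 3228 in total, and kept only where the protein sequence was available. Binding is expressed as a within-array Z-score. This score was averaged across arrays of the same protein sequence at different concentrations or buffers and across linkers, and negative values can be read as non-binding.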

Experiment [2] has as its target Fuc(a1-2)Gal(b1-4)GlcNAc(b1-3)Gal(b1-4)GlcNAc. An outline of the steps:
as §1

Experiment [3] concerns the target Fuc(a1-2)Gal(b1-4)GlcNAc(b1-3)Gal(b1-4)GlcNAc(b1-3)Gal(b1-4)GlcNAc. An outline of the steps: as §1
In experiment [4] the target is Fuc(a1-2)Gal(b1-4)[Fuc(a1-3)]GlcNAc(b1-3)Gal(b1-4)[Fuc(a1-3)]GlcNAc(b1-3)Gal(b1-4)[Fuc(a1-3)]GlcNAc. The method, boiled down:
as §1

For experiment [5], the target named is Fuc(a1-2)[Gal(a1-3)]Gal(b1-4)Glc. The method, boiled down: as §1
Experiment [6] addresses Fuc(a1-2)[Gal(a1-3)]Gal(b1-4)[Fuc(a1-3)]GlcNAc. An outline of the steps:
as §1

In experiment [7] the target is Fuc(a1-2)[GalNAc(a1-3)]Gal(b1-4)GlcNAc. The method, boiled down:
as §1

Experiment [8] concerns the target Fuc(a1-2)[GalNAc(a1-3)]Gal(b1-4)[Fuc(a1-3)]GlcNAc. The method, boiled down:
as §1

For a further experiment, the target named is Gal(b1-2)Gal. An outline of the steps: as §1
Experiment [9] concerns the target Gal(b1-3)GalNAc(b1-4)Gal(b1-4)Glc. The method, boiled down: as §1
In another experiment the target is Gal(b1-4)Glc6S. An outline of the steps:
as §1

The target in a further experiment is Gal3S6S(b1-4)GlcNAc6S. The method, boiled down:
as §1

The target in another experiment is Gal6S(b1-4)GlcNAc. The method, boiled down: as §1
In experiment [10] the target is GlcNAc(b1-3)Gal(b1-4)GlcNAc. The method, boiled down:
as §1

In experiment [11] the target is GlcNAc(b1-4)[GlcNAc(b1-6)]GalNAc. The method, boiled down: as §1
In experiment [12] the target is Man(a1-2)Man(a1-2)Man(a1-3)Man. An outline of the steps:
as §1

Experiment [13] concerns the target Neu5Ac(a2-3)Gal(b1-3)GalNAc(b1-3)Gal(a1-4)Gal(b1-4)Glc. An outline of the steps: as §1
Experiment [14] concerns the target Neu5Ac(a2-3)Gal(b1-3)GalNAc6S. The method, boiled down:
as §1

The target in experiment [15] is Neu5Ac(a2-3)GalNAc(b1-4)GlcNAc. The method, boiled down:
as §1

In experiment [16] the target is Neu5Ac(a2-6)Gal(b1-4)GlcNAc. An outline of the steps:
as §1

In experiment [17] the target is Neu5Ac(a2-6)Gal(b1-4)GlcNAc(b1-3)Gal(b1-4)[Fuc(a1-3)]GlcNAc(b1-3)Gal(b1-4)[Fuc(a1-3)]GlcNAc. The method, boiled down: as §1
For experiment [18], the target named is Neu5Ac9Ac(a2-6)Gal(b1-4)GlcNAc. An outline of the steps: as §1
The target in the next experiment is Fuc(b1-3)GlcNAc. An outline of the steps: as §1
Another experiment deals with Gal(a1-3)Gal(b1-4)GlcNAc. An outline of the steps: as §1
The target of a further experiment is Gal(a1-3)GalNAc. An outline of the steps: as §1
For experiment [19], the target named is Gal(b1-4)GlcNAc(b1-3)GalNAc. An outline of the steps: as §1
In experiment [20] the target is GlcNAc(b1-2)Gal(b1-3)GalNAc. The method, boiled down:
as §1

Experiment [21] concerns the target GlcNAc(b1-4)GlcNAc(b1-4)GlcNAc. An outline of the steps:
as §1

Experiment [22] has as its target Neu5Ac(a2-3)Gal(b1-3)GalNAc. An outline of the steps:
as §1

Experiment [23] concerns the target Neu5Ac(a2-3)Gal(b1-3)[Neu5Ac(a2-3)Gal(b1-4)]GlcNAc. The method, boiled down:
as §1

Experiment [24] has as its target Neu5Ac(a2-3)Gal(b1-4)[Fuc(a1-3)]GlcNAc(b1-3)Gal(b1-4)[Fuc(a1-3)]GlcNAc(b1-3)Gal(b1-4)[Fuc(a1-3)]GlcNAc. The method, boiled down:
as §1

For experiment [25], the target named is Neu5Ac(a2-8)Neu5Ac(a2-8)Neu5Ac. The method, boiled down:
as §1

Experiment [26] concerns the target Neu5Gc(a2-3)Gal(b1-3)[Fuc(a1-4)]GlcNAc. An outline of the steps: as §1
A further experiment has as its target Neu5Gc(a2-3)Gal(b1-4)Glc. The method, boiled down:
as §1

The source of these data is the supplement of paper PMC8728848.

About 410 targets per protein were measured; listed, in parts, are those with the strongest signals and a random draw of the rest.

B1: CLEC-6 (Homo sapiens), Q8WXI8 (protein)
chain: MGLEKPQSKLEGGMHPQLIPSVIAVVFILLLSVCFIASCLVTHHNFSRCKRGTGVHKLEHHAKLKCIKEKSELKSAEGSTWNCCPIDWRAFQSNCYFPLTDNKTWAESERNCSGMGAHLMTISTEAEQNFIIQFLDRRLSYFLGLRDENAKGQWRWVDQTPFNPRRVFWHKNEPDNSQGENCVVLVYNQDKWAWNDVPCNFEASRICKIPGTTLN
Regarding B1, the “glycan array binding signal (z-score)” value is 6.22 in [1]; -0.176 in experiment [2]; -0.295 in experiment [3]; 0.12 in experiment [4]; -0.282 in experiment [5]; -0.276 in experiment [6]. The “glycan array binding signal (z-score)” value was -0.239 in [7]; -0.102 in experiment [8]; -0.038 with Gal(b1-2)Gal; -0.328 in experiment [9]; -0.263 with Gal(b1-4)Glc6S; 6.21 in the experiment with Gal3S6S(b1-4)GlcNAc6S. Besides, the “glycan array binding signal (z-score)” value with Gal6S(b1-4)GlcNAc is -0.239; in experiment [10], -0.077; in [11] it was -0.138; in experiment [12], 1.94; in experiment [13], -0.144; in experiment [14] it was -0.077. Moreover, the “glycan array binding signal (z-score)” value was -0.104 in experiment [15], -0.221 in [16], 1.59 in [17] and -0.166 in [18].

B2: Siglec-G (Mus musculus), Q80ZE3 (protein)
chain: MSLLLFLLSFLLDGPQGQMESYFLQVQRIVKAQEGLCIFVPCSFSSPEGKWLNRSPLYGYWFKGIRKPSLSFPVATNNKDKVLEWEARGRFQLLGDISKKNCSLLIKDVQWGDSTNYFFRMERGFERFSFKEEFRLQVEALTQKPDIFIPEVLEPGEPVTVVCLFSWTFNQCPAPSFSWMGDAVSFQESRPHTSNYSVLSFIPGLQHHDTELTCQLDFSRMSTQRTVRLRVAYAPRSLAISIFHDNVSVPDLHENPSHLEVQQGQSLRLLCTADSQPPATLSWVLEDQVLSWSSPVGSRTLALELPWVKAGDSGHYTCQAENRLGSQQHTLDLSVLYPPQDLRVTVSQANRTVLEILRNAISLPVLEGQSLCLVCVTYSNPPANVSWAWVTQTLIPIQSSEPGVLELPLVQREHEGEFTCAAQNPLGAQRISLSLSVHYPPQMSSPSCSWEAKGLHCNCSSRAWPAPSLRWRLGEGLLEGNSSNASFTVTFSSLGPWVNSSLSLLQELGPSLWLSCESWNTHGAQTTSVLLLPDKDSATAFSKGAVLGFGITALLALCLIVVIVKTLQKKGTQEEPSRPKLSRGSTILDYINVVPKTRSLARNWKAEPDAPSRSSPLDTHFPKPKKKQKDPHFTYPGCPDPTSSSQVPVSENNPEELHYAALNFSRLRLQETQDPQDTYSDYTEVRVH
With B2, the “glycan array binding signal (z-score)” value in experiment [1] is -0.186; in the experiment with Fuc(b1-3)GlcNAc, 1.54; with Gal(a1-3)Gal(b1-4)GlcNAc, -0.064; with Gal(a1-3)GalNAc it was -0.268; in experiment [19] it was -0.134; in [20] it was -0.21. Further, the “glycan array binding signal (z-score)” value is -0.138 in experiment [21]; 0.414 in [22]; 0.903 in [23]; 1 in experiment [24]; 1.22 in experiment [25]; 0.241 in experiment [26]. Also, the “glycan array binding signal (z-score)” value with Neu5Gc(a2-3)Gal(b1-4)Glc was -0.022.
